Only a selection was taken, and the strongest signals are over-represented in it overall.
Tests used:
Test in all cases: glycan array binding signal (z-score within array); higher = stronger binding
Conditions in all cases: glycan notation: IUPAC condensed, linker removed; mutation: Y54A
[1] = molecular target: GalNAc3S(b1-4)[Fuc(a1-3)]GlcNAc
Summary of the method: (§1)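 Columns mapping to the same glycan were averaged after glycan names were converted to IUPAC-condensed notation. The data come from 3228 arrays in the Consortium for Functional Glycomics database, limited to those with an available protein sequence. Binding is reported as a within-array Z-score averaged across arrays of one protein sequence and across linkers.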

[2] = molecular target: GlcA3S(b1-3)Gal(b1-4)GlcNAc(b1-3)Gal(b1-4)Glc
Summary of the method: as §1

[3] = molecular target: GlcNAc(b1-2)Gal(b1-3)GalNAc
Summary of the method: as §1

[4] = molecular target: Man(a1-3)[Man(a1-6)]Man(a1-6)[Man(a1-2)Man(a1-3)]Man(b1-4)GlcNAc(b1-4)GlcNAc
Summary of the method: as §1

[5] = molecular target: Neu5Ac(a2-3)Gal(b1-3)GalNAc6S
Summary of the method: as §1

[6] = molecular target: Neu5Ac(a2-3)Gal(b1-3)GlcNAc(b1-2)Man(a1-3)[Neu5Ac(a2-3)Gal(b1-3)GlcNAc(b1-2)Man(a1-6)]Man(b1-4)GlcNAc(b1-4)GlcNAc
Summary of the method: as §1

[7] = molecular target: Neu5Ac(a2-3)Gal(b1-3)GlcNAc(b1-2)[Neu5Ac(a2-3)Gal(b1-3)GlcNAc(b1-4)]Man(a1-6)[Neu5Ac(a2-3)Gal(b1-3)GlcNAc(b1-2)Man(a1-3)]Man(b1-4)GlcNAc(b1-4)GlcNAc
Summary of the method: as §1

[8] = molecular target: Neu5Ac(a2-3)Gal(b1-3)GlcNAc6S
Summary of the method: as §1

[9] = molecular target: Neu5Ac(a2-3)Gal(b1-3)[Neu5Ac(a2-6)]GalNAc
Summary of the method: as §1

[10] = molecular target: Neu5Ac(a2-3)Gal(b1-4)GlcNAc(b1-2)Man(a1-3)[Neu5Ac(a2-3)Gal(b1-4)GlcNAc(b1-2)Man(a1-6)]Man(b1-4)GlcNAc(b1-4)GlcNAc
Summary of the method: as §1

[11] = molecular target: Neu5Ac(a2-3)Gal(b1-4)GlcNAc(b1-3)GalNAc
Summary of the method: as §1

[12] = molecular target: Neu5Ac(a2-3)Gal(b1-4)[Fuc(a1-3)]GlcNAc(b1-3)GalNAc
Summary of the method: as §1

[13] = molecular target: Neu5Ac(a2-3)Gal6S(b1-4)GlcNAc
Summary of the method: as §1

Neu5Ac(a2-6)Gal(b1-4)Glc = molecular target: Neu5Ac(a2-6)Gal(b1-4)Glc
Summary of the method: as §1

[14] = molecular target: Neu5Ac(a2-6)Gal(b1-4)GlcNAc(b1-2)Man(a1-3)[GlcNAc(b1-4)][Neu5Ac(a2-6)Gal(b1-4)GlcNAc(b1-2)Man(a1-6)]Man(b1-4)GlcNAc(b1-4)GlcNAc
Summary of the method: as §1

[15] = molecular target: Neu5Ac(a2-6)Gal(b1-4)GlcNAc(b1-2)[Neu5Ac(a2-6)Gal(b1-4)GlcNAc(b1-4)]Man(a1-3)[GlcNAc(b1-4)][Neu5Ac(a2-6)Gal(b1-4)GlcNAc(b1-2)[Neu5Ac(a2-6)Gal(b1-4)GlcNAc(b1-6)]Man(a1-6)]Man(b1-4)GlcNAc(b1-4)GlcNAc
Summary of the method: as §1

[16] = molecular target: Neu5Ac(a2-6)Gal(b1-4)GlcNAc(b1-3)Gal(b1-4)GlcNAc(b1-3)Gal(b1-4)GlcNAc
Summary of the method: as §1

[17] = molecular target: Neu5Ac(a2-6)Gal(b1-4)GlcNAc(b1-3)Gal(b1-4)[Fuc(a1-3)]GlcNAc(b1-3)Gal(b1-4)[Fuc(a1-3)]GlcNAc
Summary of the method: as §1

[18] = molecular target: Neu5Ac(a2-6)Gal(b1-4)GlcNAc(b1-6)[Gal(b1-3)]GalNAc
Summary of the method: as §1

[19] = molecular target: Neu5Ac(a2-6)Gal(b1-4)GlcNAc6S
Summary of the method: as §1

[20] = molecular target: Neu5Ac(a2-8)Neu5Ac(a2-8)Neu5Ac(a2-3)Gal(b1-4)Glc
Summary of the method: as §1

[21] = molecular target: Neu5Ac(a2-8)Neu5Gc(a2-3)Gal(b1-4)GlcNAc
Summary of the method: as §1

Neu5Ac(b2-6)GalNAc = molecular target: Neu5Ac(b2-6)GalNAc
Summary of the method: as §1

[22] = molecular target: Neu5Gc(a2-3)Gal(b1-4)GlcNAc(b1-3)Gal(b1-4)GlcNAc(b1-2)Man(a1-3)[Neu5Gc(a2-3)Gal(b1-4)GlcNAc(b1-3)Gal(b1-4)GlcNAc(b1-2)Man(a1-6)]Man(b1-4)GlcNAc(b1-4)GlcNAc
Summary of the method: as §1

[23] = molecular target: Neu5Gc(b2-6)Gal(b1-4)GlcNAc
Summary of the method: as §1

B1: CBP21 (Serratia marcescens), O83009 (protein)
chain: MNKTSRTLLSLGLLSAAMFGVSQQANAHGYVESPASRAYQCKLQLNTQCGSVQAEPQSVEGLKGFPQAGPADGHIASADKSTFFELDQQTPTRWNKLNLKTGPNSFTWKLTARHSTTSWRYFITKPNWDASQPLTRASFDLTPFCQFNDGGAIPAAQVTHQCNIPADRSGSHVILAVWDIADTANAFYQAIDVNLSK
[1]
  glycan array binding signal (z-score): 0.039
[2]
  glycan array binding signal (z-score): -0.278
[3]
  glycan array binding signal (z-score): -0.7
[4]
  glycan array binding signal (z-score): 0.228
[5]
  glycan array binding signal (z-score): 5.86
[6]
  glycan array binding signal (z-score): -0.307
[7]
  glycan array binding signal (z-score): 5.4
[8]
  glycan array binding signal (z-score): -0.121
[9]
  glycan array binding signal (z-score): 3.97
[10]
  glycan array binding signal (z-score): -0.458
[11]
  glycan array binding signal (z-score): 3.83
[12]
  glycan array binding signal (z-score): 0.503
[13]
  glycan array binding signal (z-score): 4.07
Neu5Ac(a2-6)Gal(b1-4)Glc
  glycan array binding signal (z-score): -0.381
[14]
  glycan array binding signal (z-score): -0.098
[15]
  glycan array binding signal (z-score): 0.142
[16]
  glycan array binding signal (z-score): -0.314
[17]
  glycan array binding signal (z-score): 4.6
[18]
  glycan array binding signal (z-score): 0.13
[19]
  glycan array binding signal (z-score): 3.37
[20]
  glycan array binding signal (z-score): 0.027
[21]
  glycan array binding signal (z-score): -0.455
Neu5Ac(b2-6)GalNAc
  glycan array binding signal (z-score): -0.919
[22]
  glycan array binding signal (z-score): 2.24
[23]
  glycan array binding signal (z-score): -0.206
